# In ChEMBL document CHEMBL1961873, “Compounds: GSK PKIS; Assays: Nanosyn kinase panel” (2012):
# Legend:
# [1] = target: Sphingosine kinase 1 (Homo sapiens) (UniProt Q9NYA1); settings: at 1 µM;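 also: mean SPHK1 inhibition value reported from the GSK PKIS kinase panel screen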
# [2] = target: T1, Sphingosine kinase 2 (Homo sapiens) (UniProt Q9NRA0); settings: at 0.1 µM
# T1 sequence (whole entry): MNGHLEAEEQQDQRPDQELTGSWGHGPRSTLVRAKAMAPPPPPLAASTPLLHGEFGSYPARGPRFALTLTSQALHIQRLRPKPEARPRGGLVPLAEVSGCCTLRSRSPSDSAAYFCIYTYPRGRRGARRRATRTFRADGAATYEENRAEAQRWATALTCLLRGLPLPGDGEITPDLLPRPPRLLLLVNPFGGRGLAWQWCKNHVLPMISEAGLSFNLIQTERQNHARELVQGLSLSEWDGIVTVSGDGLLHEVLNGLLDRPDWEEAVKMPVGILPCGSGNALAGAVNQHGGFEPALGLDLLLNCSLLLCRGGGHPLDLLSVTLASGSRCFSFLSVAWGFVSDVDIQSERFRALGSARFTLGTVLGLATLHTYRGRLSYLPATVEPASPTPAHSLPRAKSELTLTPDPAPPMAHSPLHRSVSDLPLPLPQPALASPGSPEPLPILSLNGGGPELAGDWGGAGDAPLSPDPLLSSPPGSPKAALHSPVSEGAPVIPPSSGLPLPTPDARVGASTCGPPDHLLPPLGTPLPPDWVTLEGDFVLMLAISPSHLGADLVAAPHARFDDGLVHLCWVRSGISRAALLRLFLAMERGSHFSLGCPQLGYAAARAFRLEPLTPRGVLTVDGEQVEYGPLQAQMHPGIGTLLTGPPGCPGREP
# [3] = target: T1, Sphingosine kinase 2 (Homo sapiens); settings: at 1 µM
# [4] = target: Casein kinase II subunit alpha (Homo sapiens) (UniProt P68400); settings: at 0.1 µM
# [5] = target: Casein kinase II subunit alpha (Homo sapiens) (UniProt P68400); settings: at 1 µM
# [6] = target: T2, Inhibitor of nuclear factor kappa-B kinase subunit alpha (Homo sapiens) (UniProt O15111); settings: at 0.1 µM
# T2 sequence (whole entry): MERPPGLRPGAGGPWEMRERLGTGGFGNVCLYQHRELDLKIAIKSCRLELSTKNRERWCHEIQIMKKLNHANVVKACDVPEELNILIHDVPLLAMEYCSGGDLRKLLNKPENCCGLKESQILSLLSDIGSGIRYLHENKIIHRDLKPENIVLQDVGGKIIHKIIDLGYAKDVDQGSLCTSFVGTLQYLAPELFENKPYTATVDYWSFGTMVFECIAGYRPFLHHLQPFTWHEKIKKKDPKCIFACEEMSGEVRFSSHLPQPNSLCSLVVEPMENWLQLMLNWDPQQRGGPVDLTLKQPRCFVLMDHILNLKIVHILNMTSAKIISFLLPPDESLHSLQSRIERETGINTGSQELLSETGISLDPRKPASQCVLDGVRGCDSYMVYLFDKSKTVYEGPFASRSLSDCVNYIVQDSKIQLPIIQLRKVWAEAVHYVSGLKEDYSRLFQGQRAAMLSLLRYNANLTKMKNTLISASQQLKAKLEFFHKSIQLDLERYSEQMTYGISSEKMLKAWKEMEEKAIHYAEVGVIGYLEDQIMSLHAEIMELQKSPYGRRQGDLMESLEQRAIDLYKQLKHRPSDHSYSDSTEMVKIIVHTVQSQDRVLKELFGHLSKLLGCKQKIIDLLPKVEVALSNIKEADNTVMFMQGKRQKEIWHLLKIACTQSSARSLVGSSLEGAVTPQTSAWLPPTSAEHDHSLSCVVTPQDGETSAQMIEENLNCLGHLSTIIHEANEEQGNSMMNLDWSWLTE
# [7] = target: T2, Inhibitor of nuclear factor kappa-B kinase subunit alpha (Homo sapiens); settings: at 1 µM
# [8] = target: T3, Inhibitor of nuclear factor kappa-B kinase subunit beta (Homo sapiens) (UniProt O14920); settings: at 0.1 µM
# T3 sequence (whole entry): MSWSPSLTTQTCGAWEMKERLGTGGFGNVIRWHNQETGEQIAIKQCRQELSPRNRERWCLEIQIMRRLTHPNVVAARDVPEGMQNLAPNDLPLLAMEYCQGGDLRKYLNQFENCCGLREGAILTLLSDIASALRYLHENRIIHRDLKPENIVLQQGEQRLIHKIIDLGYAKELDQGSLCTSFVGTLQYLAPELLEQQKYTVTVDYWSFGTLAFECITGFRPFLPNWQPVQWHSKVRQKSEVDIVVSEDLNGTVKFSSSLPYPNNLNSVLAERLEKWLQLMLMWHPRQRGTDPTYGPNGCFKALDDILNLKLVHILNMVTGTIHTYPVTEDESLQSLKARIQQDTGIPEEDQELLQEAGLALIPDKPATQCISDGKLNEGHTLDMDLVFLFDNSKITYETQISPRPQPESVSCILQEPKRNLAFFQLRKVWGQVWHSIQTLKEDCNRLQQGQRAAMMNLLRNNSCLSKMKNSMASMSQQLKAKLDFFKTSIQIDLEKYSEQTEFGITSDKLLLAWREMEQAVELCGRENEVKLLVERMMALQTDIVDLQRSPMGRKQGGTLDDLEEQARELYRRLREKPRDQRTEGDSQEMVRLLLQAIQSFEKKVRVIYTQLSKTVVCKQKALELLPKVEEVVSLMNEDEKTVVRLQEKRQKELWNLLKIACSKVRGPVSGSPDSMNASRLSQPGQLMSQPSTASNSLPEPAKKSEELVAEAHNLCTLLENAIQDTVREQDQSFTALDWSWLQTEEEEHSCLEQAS
# [9] = target: T3, Inhibitor of nuclear factor kappa-B kinase subunit beta (Homo sapiens); settings: at 1 µM
# [10] = target: T4, Inhibitor of nuclear factor kappa-B kinase subunit epsilon (Homo sapiens) (UniProt Q14164); settings: at 0.1 µM;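 also: mean inhibition of IKKε reported, from the GSK PKIS dataset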
# T4 sequence (whole entry): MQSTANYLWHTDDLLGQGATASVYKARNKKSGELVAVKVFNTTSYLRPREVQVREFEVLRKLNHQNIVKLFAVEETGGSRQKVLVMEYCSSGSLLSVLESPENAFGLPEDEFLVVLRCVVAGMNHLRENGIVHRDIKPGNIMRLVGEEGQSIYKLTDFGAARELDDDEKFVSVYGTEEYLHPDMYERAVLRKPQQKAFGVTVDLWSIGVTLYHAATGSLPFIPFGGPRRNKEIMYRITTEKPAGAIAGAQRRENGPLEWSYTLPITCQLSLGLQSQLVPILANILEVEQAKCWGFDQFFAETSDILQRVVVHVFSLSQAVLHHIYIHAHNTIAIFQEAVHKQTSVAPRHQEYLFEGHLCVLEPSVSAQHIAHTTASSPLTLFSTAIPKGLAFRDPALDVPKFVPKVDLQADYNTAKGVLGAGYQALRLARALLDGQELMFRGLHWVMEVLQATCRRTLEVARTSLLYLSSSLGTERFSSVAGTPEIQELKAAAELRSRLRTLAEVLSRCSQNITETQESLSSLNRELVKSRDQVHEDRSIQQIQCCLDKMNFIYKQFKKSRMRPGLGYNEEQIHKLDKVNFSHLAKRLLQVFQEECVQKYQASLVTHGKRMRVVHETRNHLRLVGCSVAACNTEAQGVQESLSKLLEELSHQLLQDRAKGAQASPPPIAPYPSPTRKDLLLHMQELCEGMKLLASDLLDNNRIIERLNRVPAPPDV
# Casein kinase II subunit alpha (Homo sapiens), sequence (P68400 whole entry, looked up): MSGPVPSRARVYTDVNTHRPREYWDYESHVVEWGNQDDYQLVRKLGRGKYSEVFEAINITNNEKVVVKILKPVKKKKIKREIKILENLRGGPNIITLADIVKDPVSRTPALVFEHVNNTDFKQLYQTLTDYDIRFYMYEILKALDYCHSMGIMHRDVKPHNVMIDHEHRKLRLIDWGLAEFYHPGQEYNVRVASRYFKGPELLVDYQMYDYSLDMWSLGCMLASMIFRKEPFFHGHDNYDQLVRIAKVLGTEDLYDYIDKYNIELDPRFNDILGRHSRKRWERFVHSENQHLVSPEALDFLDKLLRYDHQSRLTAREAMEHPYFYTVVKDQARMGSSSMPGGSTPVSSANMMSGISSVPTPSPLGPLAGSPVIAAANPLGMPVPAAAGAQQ
# Sphingosine kinase 1 (Homo sapiens), sequence (Q9NYA1 whole entry): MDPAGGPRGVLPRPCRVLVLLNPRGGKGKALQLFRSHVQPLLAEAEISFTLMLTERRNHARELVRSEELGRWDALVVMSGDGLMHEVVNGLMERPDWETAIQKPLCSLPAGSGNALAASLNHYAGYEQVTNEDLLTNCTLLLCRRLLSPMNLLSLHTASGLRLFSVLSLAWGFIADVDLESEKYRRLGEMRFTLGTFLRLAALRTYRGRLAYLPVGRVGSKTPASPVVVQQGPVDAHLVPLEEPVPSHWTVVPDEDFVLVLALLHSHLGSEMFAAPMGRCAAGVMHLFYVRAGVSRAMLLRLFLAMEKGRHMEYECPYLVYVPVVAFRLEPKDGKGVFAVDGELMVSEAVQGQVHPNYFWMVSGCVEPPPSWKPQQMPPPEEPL
compound,measurement,setting,value
CCn1c(-c2nonc2N)nc2c(C#CC(C)(C)O)nc(OCCNC)cc21,inhibition,[1],0.34%
same,inhibition,[2],0.23%
same,inhibition,[3],3.77%
same,inhibition,[4],3.96%
same,inhibition,[5],3.67%
same,inhibition,[6],8.37%
same,inhibition,[7],7.87%
same,inhibition,[8],7.32%
same,inhibition,[9],8.81%
same,inhibition,[10],15.2%
